# From PubChem
# Giardia kill: Small Molecules that selectively kill Giardia lamblia: qHTS | activity change, % at 7.66 µM, hits read low | AID 540267, 2011 | Giardia lamblia trophozoite viability | 0.15% of 340,000 active; in the data active means activity change below about -80%; inconclusive means between about -30% and that limit;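 further: parasites exposed to compound for two days anaerobically before the ATP read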
#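 Killing of trophozoites was scored by loss of ATP luminescence after a 48 hrs anaerobic exposure to compounds at 37 deg C, using 100 cells per well.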
# MCF10A rereplic: A quantitative high throughput screen for small molecules that induce DNA re-replication in MCF 10a normal breast cells | Potency, µM (series often up to 46.1 µM), usual class: activators | MCF 10A DNA re-replication, Hoechst nuclear intensity, 48 h | AID 624296, 2012 | 2.9% of 350,000 active; further: nearly all actives have a fitted effect of over 50% in size
# Vif-APOBEC3F blk: qHTS for Inhibitors of Vif-A3F Interactions: qHTS. HeLa A3F-eYFP + Vif (tagged APOBEC3F with the HIV-1 protein that degrades it), YFP fluorescence increase. Potency, µM (highest dose often 46.1 µM). 0.2% of 390,000 active; further: nearly all actives have a fitted effect of over 65% in size
#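 HeLa cells stably expressing Vif plus C-terminally eYFP-tagged A3F were seeded, incubated overnight at 37 deg C, dosed with compound, incubated overnight again at 37 deg C. Yellow fluorescence (Ex 488/Em 500-530) reported blocked Vif-mediated A3F-eYFP degradation.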
# Vif-A3G inh: qHTS for Inhibitors of Vif-A3G Interactions: qHTS; DNA dC->dU-editing enzyme APOBEC-3G (Homo sapiens), Q9HC16; HeLa A3G-eYFP + Vif (tagged APOBEC3G with the HIV-1 protein that degrades it), YFP fluorescence, overnight; Potency, µM (titrated, usually from 46.1 µM), usual class: inhibitors; 0.076% of 410,000 active; AID 602310, 2012; further: nearly all actives have a fitted effect of over 60% in size
# Target sequence (Q9HC16 whole entry, looked up): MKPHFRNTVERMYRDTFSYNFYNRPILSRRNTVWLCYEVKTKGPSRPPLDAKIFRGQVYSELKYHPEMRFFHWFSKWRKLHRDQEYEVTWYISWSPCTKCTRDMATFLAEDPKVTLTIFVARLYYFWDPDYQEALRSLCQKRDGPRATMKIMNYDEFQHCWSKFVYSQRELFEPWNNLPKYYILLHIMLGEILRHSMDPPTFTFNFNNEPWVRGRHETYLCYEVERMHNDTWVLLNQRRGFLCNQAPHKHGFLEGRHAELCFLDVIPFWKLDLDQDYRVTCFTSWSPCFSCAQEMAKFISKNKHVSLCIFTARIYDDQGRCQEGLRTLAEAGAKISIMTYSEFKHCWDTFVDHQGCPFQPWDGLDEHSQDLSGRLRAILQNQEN
#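 Read-out is eYFP fluorescence (Ex 488/Em 500-530) from Vif-expressing HeLa A3G-eYFP cells; more signal means A3G escaped Vif-mediated degradation. Cells plated overnight, compound pinned in, incubated overnight at 37 deg C.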
# IL1B secr inh: qHTS for Inhibitors of Inflammasome Signaling: IL-1-beta AlphaLISA Primary Screen | THP-1 LPS/ATP IL-1B secretion, AlphaLISA, 16 h; hits give low values | activity change, % at 57.5 µM | 4.7% of 360,000 active; in the data active means activity change below about -50%; inconclusive means mostly about -30% to -49%
#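 Secreted IL-1B measured by AlphaLISA bead assay after 16 h compound exposure of THP-1 cells; compounds (final up to 57.5 uM) added 1 h before LPS (250 ng/mL) and ATP (1.25 mM) stimulation; lower signal means less secretion.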
# SW480 rerep: A quantitative high throughput screen for small molecules that induce DNA re-replication in SW480 colon adenocarcinoma cells | 1.8% of 340,000 active | Potency, µM (titrated, usually from 46.1 µM), most hits filed as activators | AID 624297, 2012 | SW480 DNA re-replication, Hoechst DNA content imaging, 48 h; further: nearly all actives have a fitted effect of over 55% in size
#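 Cells (250 per well) received 23 nL compound or DMSO by pin tool and were kept 48 hr at 37 C, 5% CO2. Nuclei were then stained with Hoechst for 40 min and scanned for DNA content.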
# A number is an active result; i = inactive; ? = inconclusive; nt = not tested or not shown; ! = not confirmed by another sample. Most compounds without a hit are left out; they make up all but 6.9% or so of the library. Unless noted, the call rests on the fitted dose curve; in most records, active means well fitted curve in the direction sought with a large enough effect; inconclusive means small, poorly fitted or top-dose-only effect, or another doubt; inactive means no such curve, though single readings can be large; an effect the other way counts as inactive or inconclusive.
SMILES,Giardia kill,MCF10A rereplic,Vif-APOBEC3F blk,Vif-A3G inh,IL1B secr inh,SW480 rerep
COc1cc2c(cc1OC)-c1cc(Nc3ccc4c(c3)OCCO4)nc(=O)n1CC2,i,i,i,i,-70,i
Cc1ccc(CNC(=O)Cn2ccn(-c3ccc(C)c(C)c3)c(=O)c2=O)cc1,nt,nt,i,?,nt,nt
O=C(O)c1cc(S(=O)(=O)O)cc(Nc2c3ccccc3nc3ccccc23)c1O,i,i,i,i,i,5.2µM
Cc1cccc(-c2ncc(CN3CCN(CCC(C)C)C(CCO)C3)cn2)c1 (centres undefined),i,i,i,i,i,23µM
CCCN1C/C(=C/c2ccc3c(c2)OCO3)C(=O)/C(=C/c2ccc3c(c2)OCO3)C1,i,?,?,?,i,4.6µM
CC(C)(C)n1ncc2c(=O)n(Cc3cccc(OC(F)(F)F)c3)cnc21,nt,nt,nt,i,nt,nt
CCOCCn1ccc2c(OCC(=O)Nc3ccccc3OC)cccc2c1=O,i,?,i,i,-60.0,i
CN(C)c1ccc(C=Nc2cncc3ccccc23)cc1,nt,nt,nt,i,nt,nt
Cc1cc(C)cc(NC(=O)c2ccc(S(=O)(=O)C(F)F)cc2)c1,i,i,i,i,-87.1,i
CCOc1ccccc1CNC(=O)Cn1cc2c(n1)-c1c(oc(C(=O)N3CCCC3)c1C)CC2,nt,nt,i,i,nt,nt
COc1cc(C=C2CN(C)C(=O)C2=O)ccc1O,nt,nt,i,i,i,nt
O=C(NN=C(Cc1ccccc1)Cc1ccccc1)c1ccc(F)cc1,i,i,i,i,i,i
COc1ccc(CC(=O)N2CCc3cc(OC)c(OC)cc3C2COc2ccc(F)cc2)cc1 (centres undefined),nt,nt,i,i,nt,nt
Nc1nc(=S)[nH]c2n[nH]nc12,nt,nt,nt,i,nt,nt
Cc1cc(C)cc(NC(=O)C(=O)NCC(c2cccnc2)N2CCc3ccccc32)c1 (centres undefined),nt,nt,i,i,nt,nt
O=C(Nc1cc(S(=O)(=O)N2CCCCC2)ccc1O)c1ccccc1NS(=O)(=O)c1ccc(F)cc1,i,?,i,i,-55.6!,i
CCOC(=O)N1CCN(C(=O)c2ccccc2-c2ccccc2)CC1,i,8.2µM,i,?,i,10µM
O=C(NCCN1CCC(n2c(=O)[nH]c3ccccc32)CC1)C(c1ccccc1)c1ccccc1,nt,nt,nt,nt,-79.7,nt
Cc1cc(C)c(C#N)c(SCc2nnc(-c3ccccc3)o2)n1,i,2.59µM,i,i,i,8.2µM
COC(=O)CCCn1c(C)cc(C(=O)CCl)c1C,i,?,i,?,-93,?
COc1ccc(-c2cc(C(C)=O)c(C)n2CCC(=O)Nc2ccc(C(F)(F)F)cc2)cc1,nt,nt,i,i,nt,nt
CCn1cc(C(=O)N2CCN(c3ccccc3F)CC2)c(=O)c2cc(S(=O)(=O)N(C)C)ccc21,nt,nt,i,i,nt,nt
O=C1N/C(=N/O)S/C1=C/c1cccc([N+](=O)[O-])c1,i,i,i,i,i,i
COc1cccc(NC(=O)Cn2c(=O)c3cccn3c3ccc(F)cc32)c1,nt,nt,i,i,nt,nt
Cc1c(C(=O)NC(Cc2ccccc2)c2nc3ccccc3[nH]2)cccc1[N+](=O)[O-] (centres undefined),i,i,i,i,i,?
SMILES,Giardia kill,MCF10A rereplic,Vif-APOBEC3F blk,Vif-A3G inh,IL1B secr inh,SW480 rerep
Cc1c(C(=O)NCc2ccccc2C(F)(F)F)sc(=O)n1Cc1ccc(Cl)c(Cl)c1,nt,nt,nt,i,-72,nt
COc1ccc(-c2ccc(C#N)c(SCC(=O)NCCc3ccccc3)n2)cc1OC,i,i,i,i,i,i
CC1CCCN(C(C(=O)NC2CCCCC2)c2cc3c(cc2[N+](=O)[O-])OCO3)C1 (centres undefined),i,i,i,i,-59,i
COc1ccc(N2CCN(C(CNC(=O)c3ccc(C)cc3)c3ccc4c(c3)OCO4)CC2)cc1 (centres undefined),nt,nt,i,i,nt,nt
COc1ccc(/C=C/C(=O)Nc2ccccc2C(=O)NCC(c2ccc(OC)cc2)N(C)C)cc1 (centres undefined),i,?,i,i,-77.9,i
O=C(c1cccs1)N(Cc1ccco1)c1ccc(O)cc1,i,nt,nt,i,nt,nt
CCN(CC(=O)Nc1ccc(OC)cc1)CC(=O)Nc1ccc(Cl)cc1F,i,i,i,i,i,i
C=CCCC(=O)N1CCCC(Cc2cccc(Cl)c2)(C(=O)OCC)C1 (centres undefined),i,i,i,i,-56,i
CCCCC(=O)O[C@]1(C(=O)CO)CCC2C3CCC4=CC(=O)CCC4(C)C3C(O)CC21C (some centres undefined),nt,i,nt,nt,nt,i
CCc1ccc(C(=O)Nc2nc3ccccc3[nH]2)cc1,-94,i,i,i,i,?
COC(=O)CC(=O)CSc1nc2c(cc1C#N)CCC2,i,1.64µM,i,i,i,?
COc1ccc(/C=C/C(=O)Nc2ccccc2C(=O)O)cc1OC,i,?,i,i,nt,i
CCN(CC)c1ccccc1/C=C/[n+]1ccc(CCCCI)c2ccccc21,nt,nt,nt,i,nt,nt
COc1ccc2c(c1)c1c(c(=O)n(-c3cccc(C)c3)c(=O)n1Cc1cccc(Cl)c1)n2C,nt,nt,i,i,nt,nt
O=C(Nc1ccc(N2CCN(C(=O)c3ccc(Cl)cc3)CC2)cc1)c1cccnc1,i,i,i,i,?,i
CS(=O)(=O)N(CC(=O)Nc1ccc(S(=O)(=O)N2CCOCC2)cc1)c1cccc(F)c1,i,?,i,i,i,23.1µM
CCc1ccc2ncc3c(-c4ccccc4)nn(-c4ccccc4)c3c2c1,nt,nt,i,i,nt,nt
Cc1cc(N2CCN(C)CC2)nc2ccc(NC(=O)CCC(=O)N3CCN(c4ccc([N+](=O)[O-])cc4)CC3)cc12,i,18.4µM,i,i,i,?
COc1cc(CNCc2cc(OC)ccc2OC)cc(OC)c1,i,i,i,i,-56.6,?
Cc1ccc(CSCc2nc3ccccc3[nH]2)cc1,i,16.4µM,i,i,-98.5,?
COc1ccc(N2CCN(c3nc(Nc4ccc(C)c(F)c4)nc(N4CCCC4)n3)CC2)cc1,i,i,i,i,?,i
CC(O)CNCCCOc1cccc(C(F)(F)F)c1 (centres undefined),i,i,i,i,i,i
CCc1ccc(Nc2nc(N3CCOCC3)nc(N3CCOCC3)n2)cc1,i,i,i,i,?,8.2µM
Cc1ccc(NC(=O)CSc2nnc3nc(C)cc(C)n23)cc1,nt,nt,i,i,nt,nt
COc1ccc(-c2c(C(F)(F)F)[nH]n3c(=O)cc(-c4ccccc4)nc23)cc1,i,2.6µM,i,i,nt,29µM
Cc1ccc(C)c(S(=O)(=O)c2cn(Cc3ccccc3)c3cc(F)c(F)cc3c2=O)c1,nt,nt,i,i,nt,nt
COc1ccc(NC(=O)Cn2c(=O)n(-c3ccc(C)cc3)c(=O)c3c2c2cc(C)ccc2n3C)cc1,nt,nt,i,i,nt,nt
N#C/C(=C1/SCC(c2ccccc2Cl)S1)n1ccnc1 (centres undefined),nt,i,nt,nt,nt,i
CCOc1ccccc1NS(=O)(=O)c1cc2[nH]c(=O)c(=O)[nH]c2cc1C,nt,nt,i,i,nt,nt
